Assay results taken from PubChem BioAssay (NCI).
About 83,000 compounds went through this panel and 20% of them were active in at least one assay; those are over-represented in the sample as a whole.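 Results are percent growth after 48 hours of single-concentration exposure. 100 means growth as in untreated cells, lower positive values show inhibition; negative values down to -100 show cell death.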 Activity calls are given as the source filed them. Rule for the calls: active = growth percent below 10; inactive = the rest.

Columns and labels:
Assay in all cases: NCI-60 one-dose screen, 48 h (100 = growth as untreated, 0 = no growth, -100 = all killed)
Details in all cases: 10 µM
SK-MEL-2 melanoma = system: SK-MEL-2 melanoma
SN12C renal = system: SN12C renal
UO-31 renal = system: UO-31 renal
TK-10 renal = system: TK-10 renal
ACHN renal = system: ACHN renal
CAKI-1 renal = system: CAKI-1 renal
A498 renal = system: A498 renal
CCRF-CEM leukemia = system: CCRF-CEM leukemia
MOLT-4 leukemia = system: MOLT-4 leukemia
SR leukemia = system: SR leukemia
RPMI-8226 leukemia = system: RPMI-8226 leukemia
OVCAR-8 ovarian = system: OVCAR-8 ovarian
OVCAR-5 ovarian = system: OVCAR-5 ovarian
OVCAR-4 ovarian = system: OVCAR-4 ovarian
SK-OV-3 ovarian = system: SK-OV-3 ovarian
IGROV1 ovarian = system: IGROV1 ovarian
OVCAR-3 ovarian = system: OVCAR-3 ovarian
HS 578T breast = system: HS 578T breast
NCI/ADR-RES ovarian = system: NCI/ADR-RES ovarian

Measured: growth

COc1ccc2nc(C)cc(Nc3ccc(Cl)cc3)c2c1
inactive: SK-MEL-2 melanoma 104% | SN12C renal 97.4% | UO-31 renal 91.1% | TK-10 renal 109% | ACHN renal 105% | CAKI-1 renal 101% | A498 renal 103% | CCRF-CEM leukemia 94.5% | MOLT-4 leukemia 110% | SR leukemia 113% | RPMI-8226 leukemia 102% | OVCAR-8 ovarian 101% | OVCAR-5 ovarian 101% | OVCAR-4 ovarian 90.5% | SK-OV-3 ovarian 105% | IGROV1 ovarian 98.2% | OVCAR-3 ovarian 105% | HS 578T breast 112% | NCI/ADR-RES ovarian 102%

CCc1ccc(Nc2cc(C)nc3nc(C)nn23)cc1
inactive: SK-MEL-2 melanoma 14.5% | SN12C renal 26.2% | UO-31 renal 13.4% | A498 renal 34.7% | OVCAR-5 ovarian 26.4% | SK-OV-3 ovarian 38.3% | IGROV1 ovarian 32.8% | HS 578T breast 50.8%
active: TK-10 renal -6.1% | ACHN renal -2.86% | CAKI-1 renal 0.395% | CCRF-CEM leukemia -10.6% | MOLT-4 leukemia -20.7% | SR leukemia -20.9% | RPMI-8226 leukemia -35.2% | OVCAR-8 ovarian -69.2% | OVCAR-4 ovarian -13.1% | OVCAR-3 ovarian -92.2% | NCI/ADR-RES ovarian -29.5%

N#Cc1ncc(-c2cc(F)ccc2F)c(NC2CCCCCC2)n1
inactive: SK-MEL-2 melanoma 74.9% | SN12C renal 80.8% | UO-31 renal 81.5% | TK-10 renal 101% | ACHN renal 88.8% | CAKI-1 renal 88.2% | A498 renal 58.2% | CCRF-CEM leukemia 81.3% | MOLT-4 leukemia 79.4% | SR leukemia 81.6% | RPMI-8226 leukemia 57.8% | OVCAR-8 ovarian 88.4% | OVCAR-5 ovarian 98.9% | OVCAR-4 ovarian 80.3% | SK-OV-3 ovarian 91.6% | IGROV1 ovarian 86% | OVCAR-3 ovarian 103% | HS 578T breast 58.2% | NCI/ADR-RES ovarian 91.2%

C#CCn1c(-c2cccc(OCCCCl)c2)nc2c1c(=O)n(C)c(=O)n2C
inactive: SK-MEL-2 melanoma 81% | SN12C renal 84.5% | UO-31 renal 50.5% | TK-10 renal 101% | ACHN renal 76.6% | CAKI-1 renal 69.2% | A498 renal 83.6% | CCRF-CEM leukemia 13% | SR leukemia 43.6% | RPMI-8226 leukemia 10.5% | OVCAR-8 ovarian 54.8% | OVCAR-5 ovarian 98.9% | OVCAR-4 ovarian 57% | SK-OV-3 ovarian 93.7% | IGROV1 ovarian 73.9% | OVCAR-3 ovarian 58.1% | HS 578T breast 99% | NCI/ADR-RES ovarian 66.1%
active: MOLT-4 leukemia 2.33%

COc1cccc(C2(C)Nc3ccccc3-c3nc4ccccc4n32)c1 (stereo not drawn)
inactive: SK-MEL-2 melanoma 105% | SN12C renal 100% | UO-31 renal 94.2% | TK-10 renal 106% | ACHN renal 102% | CAKI-1 renal 99.8% | A498 renal 95.6% | CCRF-CEM leukemia 99.1% | MOLT-4 leukemia 84.5% | SR leukemia 87.7% | RPMI-8226 leukemia 96.4% | OVCAR-8 ovarian 105% | OVCAR-5 ovarian 109% | OVCAR-4 ovarian 112% | SK-OV-3 ovarian 104% | IGROV1 ovarian 101% | OVCAR-3 ovarian 112% | HS 578T breast 112% | NCI/ADR-RES ovarian 97%

COc1ccc(-c2nsc3c2NC(=O)CC3c2ccc(Cl)cc2)cc1 (stereo not drawn)
inactive: SK-MEL-2 melanoma 77.2% | SN12C renal 83.8% | UO-31 renal 62.8% | TK-10 renal 83.9% | ACHN renal 82.7% | CAKI-1 renal 80.2% | A498 renal 83.3% | CCRF-CEM leukemia 74.4% | MOLT-4 leukemia 66.9% | SR leukemia 67.8% | RPMI-8226 leukemia 72.2% | OVCAR-8 ovarian 90.2% | OVCAR-5 ovarian 100% | OVCAR-4 ovarian 99.8% | SK-OV-3 ovarian 86.9% | IGROV1 ovarian 77.6% | OVCAR-3 ovarian 93.2% | HS 578T breast 95.3% | NCI/ADR-RES ovarian 81.1%

O=C(NCCCl)c1cc(Cl)cc(Cl)c1
inactive: SK-MEL-2 melanoma 117% | SN12C renal 97% | UO-31 renal 84% | TK-10 renal 117% | ACHN renal 107% | CAKI-1 renal 96.8% | A498 renal 80.9% | CCRF-CEM leukemia 97.2% | MOLT-4 leukemia 105% | SR leukemia 103% | RPMI-8226 leukemia 102% | OVCAR-8 ovarian 102% | OVCAR-5 ovarian 107% | OVCAR-4 ovarian 95.1% | SK-OV-3 ovarian 103% | IGROV1 ovarian 106% | OVCAR-3 ovarian 114% | HS 578T breast 103% | NCI/ADR-RES ovarian 105%
